Test results: PubChem BioAssay (NCATS)
Records with an inconclusive call do not appear. The source made the active and inactive calls. Unless noted, the call rests on the fitted dose curve.

What was measured:
[1] = qHTS for identification of novel therapeutic agents for treatment of microphthalmiaassociated transcription factor (MiT) renal cell carcinoma (RCC) (AID 1963991); details: CellTiter-Glo, 48 h; for Potency: active = Z-AUC below -0.8 in all three lines; for z-score: stronger effect = lower value; further: potency means the concentration at half of the fitted maximal effect
How it was run: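 Curves over 11 concentrations were fitted to CellTiter-Glo luminescence, scaled between empty wells (0%) and DMSO (100%) viability. Cells were UOK109, UOK124 and UOK145 TFE3-fusion RCC lines at 500/well, exposed 48 hours at 37 C.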

[2] = qHTS profiling for inhibitors of Plasmodium falciparum proliferation (AID 504749; active means well fitted inhibition curve with a large enough effect;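 further: 0% = DMSO vehicle and full inhibition = artemisinin control; nearly all actives have a fitted effect of over 60% in size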); details: P. falciparum in erythrocytes, SYBR Green DNA, 72 h, at 28.7 µM (top of the series)
How it was run: (§1)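 Quantitative HTS: compounds pinned into medium, infected erythrocytes added (0.3% parasitemia, 2.5% hematocrit), 72 h culture at 37 C under 5% CO2. Saponin/Triton lysis with SYBR Green I, overnight RT, then fluorescence read.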

3D7 = assay: as above; details: P. falciparum in erythrocytes, SYBR Green DNA, 72 h; series mostly up to 28.7 µM
How it was run: as §1

7G8 = assay: as above; details: P. falciparum in erythrocytes, SYBR Green DNA, 72 h; series mostly up to 28.7 µM
How it was run: as §1

AA1029 = assay: as above; details: P. falciparum in erythrocytes, SYBR Green DNA, 72 h; series mostly up to 28.7 µM
How it was run: as §1

AS120 = assay: as above; details: P. falciparum in erythrocytes, SYBR Green DNA, 72 h; series mostly up to 28.7 µM
How it was run: as §1

[3] = TFE3-RCC UOK109 viability, measured here: UOK109 Z-AUC
[4] = TFE3-RCC viability, measured here: UOK124 Z-AUC
[5] = TFE3-RCC viability, measured here: UOK145 Z-AUC

Question: With `CCOc1cc2ncc(C#N)c(Nc3ccc(OCc4ccccn4)c(Cl)c3)c2cc1NC(=O)C=CCN(C)C` as the compound, how does the Potency ([1]; TFE3-RCC UOK109 viability) read?
Answer: The Potency was 16.6 nM (active).

Question: And the z-score [1, 3]?
Answer: Its z-score is -2.6.

Question: What about the z-score [1, 4] of the same compound?
Answer: The z-score was -0.947.

Question: And the z-score [1, 5]?
Answer: Its z-score is -1.43.

Question: Which Potency ([1]; TFE3-RCC UOK109 viability) does the source give for `CCN(CC)CCNC(=O)c1c(C)[nH]c(C=C2C(=O)Nc3ccc(F)cc32)c1C` here?
Answer: The Potency was 34000 nM (active).

Question: What about the z-score [1, 3] of the same compound?
Answer: The z-score was -1.15.

Question: And the z-score [1, 4]?
Answer: Its z-score is -1.68.

Question: And the z-score [1, 5]?
Answer: The z-score was -1.38.

Question: Which z-score [1, 3] does the source give for `CC[C@H](CC[C@@H](C)[C@H]1CC[C@H]2[C@@H]3CC=C4C[C@@H](O)CC[C@]4(C)[C@@H]3CC[C@]12C)C(C)C` here?
Answer: Its z-score is 0.368.

Question: And the z-score [1, 4]?
Answer: Its z-score is 0.916.

Question: And the z-score [1, 5]?
Answer: The z-score was 0.197.

Question: Which Potency ([1]; TFE3-RCC UOK109 viability) does the source give for `COc1cc2c(Nc3ccc(Cl)c(Cl)c3F)ncnc2cc1OCC1C[C@@H]2CN(C)C[C@H]2C1` here?
Answer: Its Potency is 9350 nM (active).

Question: And the z-score [1, 3]?
Answer: The z-score was -3.52.

Question: And the z-score [1, 4]?
Answer: The z-score was -1.85.

Question: And the z-score [1, 5]?
Answer: Its z-score is -1.7.

Question: For `O=C1NC(=O)C(=Cc2ccc3nccc(-c4ccncc4)c3c2)S1`, which Potency ([1]; TFE3-RCC UOK109 viability) is on record?
Answer: The Potency was 833 nM (active).

Question: And the z-score [1, 3]?
Answer: The z-score was -1.04.

Question: And the z-score [1, 4]?
Answer: Its z-score is -1.39.

Question: And the z-score [1, 5]?
Answer: Its z-score is -1.83.

Question: With `C=CC(=O)Nc1cccc(Nc2nc(NC3CCC(N(C)C)CC3)nc3c2ncn3C(C)C)c1` (centres undefined) as the compound, how does the Potency ([1]; TFE3-RCC UOK109 viability) read?
Answer: The Potency was 46.9 nM (active).

Question: What about the z-score [1, 3] of the same compound?
Answer: Its z-score is -3.03.

Question: What about the z-score [1, 4] of the same compound?
Answer: The z-score was -0.935.

Question: What about the z-score [1, 5] of the same compound?
Answer: Its z-score is -1.36.

Question: Which z-score [1, 3] does the source give for `C[C@H](O)[C@@H]1C(=O)N2C(C(=O)O)=C(S[C@@H]3CN[C@H](CNS(N)(=O)=O)C3)[C@@H](C)[C@@H]12` here?
Answer: The z-score was -0.714.

Question: What about the z-score [1, 4] of the same compound?
Answer: Its z-score is 0.967.

Question: And the z-score [1, 5]?
Answer: Its z-score is -1.41.

Question: For `OC[C@@H](O)[C@@H](O)[C@H](O)[C@@H](O)CO`, which z-score [1, 3] is on record?
Answer: Its z-score is 0.602.

Question: And the z-score [1, 4]?
Answer: Its z-score is 0.356.

Question: And the z-score [1, 5]?
Answer: Its z-score is 0.716.

Question: Which results are given for `O=C(C=CC=Cc1ccc2c(c1)OCO2)N1CCCCC1`?
Answer: z-score [1, 3]: 0.531; z-score [1, 4]: 0.306; z-score [1, 5]: 0.432

Question: For `Cc1onc(-c2ccccc2)c1C(=O)N[C@@H]1C(=O)N2[C@@H](C(=O)O)C(C)(C)S[C@@H]12`, which z-score [1, 3] is on record?
Answer: Its z-score is 2.05.

Question: What about the z-score [1, 4] of the same compound?
Answer: Its z-score is 0.727.

Question: What about the z-score [1, 5] of the same compound?
Answer: The z-score was 1.83.

Question: Which results are given for `C#C[C@]1(O)CC[C@@H]2[C@@H]3CCC4=CC(=O)CC[C@@H]4[C@H]3CC[C@@]21CC`?
Answer: z-score [1, 3]: 0.12; z-score [1, 4]: -0.0153; z-score [1, 5]: -0.174

Question: What does the source list for `Cc1cc(-c2nnc3n2CCCCC3)c(C)n1-c1ccccc1`?
Answer: z-score [1, 3]: 0.931; z-score [1, 4]: 0.469; z-score [1, 5]: 0.656

Question: With `NC[C@H]1O[C@H](O[C@H]2[C@@H](O)[C@@H](O[C@H]3O[C@H](CO)[C@@H](O)[C@H](N)[C@@H]3O)[C@H](N)C[C@@H]2N)[C@H](N)C[C@H]1O` as the compound, how does the z-score [1, 3] read?
Answer: Its z-score is 2.03.

Question: What about the z-score [1, 4] of the same compound?
Answer: The z-score was 0.18.

Question: And the z-score [1, 5]?
Answer: The z-score was 1.86.

Question: Which z-score [1, 3] does the source give for `Nc1nc(=O)n([C@H]2CSC(CO)O2)cc1F` (some centres undefined) here?
Answer: The z-score was 0.159.

Question: And the z-score [1, 4]?
Answer: Its z-score is 0.427.

Question: And the z-score [1, 5]?
Answer: The z-score was 0.298.

Question: What does the source list for `COc1cccc2c1C(=O)c1c(O)c3c(c(O)c1C2=O)C[C@@](O)(C(C)=O)C[C@H]3O[C@H]1C[C@H](N)[C@H](O)[C@H](C)O1`?
Answer: Potency ([1]; TFE3-RCC UOK109 viability): 296 nM (active); z-score [1, 3]: -1.65; z-score [1, 4]: -2.33; z-score [1, 5]: -1.35

Question: With `OCC(O)C(O)C(O)CO` (centres undefined) as the compound, how does the z-score [1, 3] read?
Answer: Its z-score is 0.353.

Question: And the z-score [1, 4]?
Answer: Its z-score is 0.172.

Question: What about the z-score [1, 5] of the same compound?
Answer: The z-score was 0.47.

Question: What about the activity, negative = inhibition ([2]; parasite line A) of the same compound?
Answer: Its activity, negative = inhibition is 4.99% (inactive).

Question: What about the activity, negative = inhibition ([2]; parasite line B) of the same compound?
Answer: Its activity, negative = inhibition is 7.38% (inactive).

Question: What about the Potency (3D7) of the same compound?
Answer: Its Potency is “inactive”.

Question: And the Potency (7G8)?
Answer: Its Potency is “inactive”.

Question: And the Potency (AA1029)?
Answer: The Potency was “inactive”.

Question: And the Potency (AS120)?
Answer: Its Potency is “inactive”.

Question: For `C[C@H](CCC(=O)O)[C@H]1CC[C@H]2[C@@H]3[C@H](O)C[C@@H]4C[C@H](O)CC[C@]4(C)[C@@H]3CC[C@]12C`, which z-score [1, 3] is on record?
Answer: Its z-score is 0.305.

Question: And the z-score [1, 4]?
Answer: Its z-score is 0.277.

Question: And the z-score [1, 5]?
Answer: Its z-score is 0.171.

Question: Which z-score [1, 3] does the source give for `CC(=O)NC(CS)C(=O)O` (centres undefined) here?
Answer: Its z-score is 0.609.

Question: What about the z-score [1, 4] of the same compound?
Answer: The z-score was 0.0619.

Question: And the z-score [1, 5]?
Answer: Its z-score is 0.159.

Question: What does the source list for `Cc1[nH]c(C=C2C(=O)Nc3ccccc32)c(C)c1CCC(=O)O`?
Answer: Potency ([1]; TFE3-RCC UOK109 viability): 833 nM (active); z-score [1, 3]: -1.41; z-score [1, 4]: -0.97; z-score [1, 5]: -1.35

Question: Which Potency ([1]; TFE3-RCC UOK109 viability) does the source give for `CC(=O)[C@]1(O)Cc2c(O)c3c(c(O)c2[C@@H](O[C@H]2C[C@H](N)[C@@H](O)[C@H](C)O2)C1)C(=O)c1ccccc1C3=O` here?
Answer: Its Potency is 332 nM (active).

Question: What about the z-score [1, 3] of the same compound?
Answer: Its z-score is -1.95.

Question: What about the z-score [1, 4] of the same compound?
Answer: The z-score was -1.91.

Question: What about the z-score [1, 5] of the same compound?
Answer: The z-score was -1.45.
